# Measurements as given in paper PMC7862700, “An all-to-all approach to the identification of sequence-specific readers for epigenetic DNA modifications on cytosine”.
# Key:
# Experiment in all cases: DAPPL (digital affinity profiling via proximity ligation, sequencing); 10 mM Tris-HCl pH 7.5, 50 mM NaCl, 1 mM DTT, 4% glycerol, room temperature, 30 min; GST-TFs on glutathione beads, 16-mer random dsDNA library, 0.1% formaldehyde crosslink after washing; high values mean tight binding
# FLI1 = target: T1, FLI1 (Homo sapiens, UniProt Q01543 1-452); details: protein: recombinant; tags: N-terminal GST; dsDNA, one strand shown
# T1 sequence: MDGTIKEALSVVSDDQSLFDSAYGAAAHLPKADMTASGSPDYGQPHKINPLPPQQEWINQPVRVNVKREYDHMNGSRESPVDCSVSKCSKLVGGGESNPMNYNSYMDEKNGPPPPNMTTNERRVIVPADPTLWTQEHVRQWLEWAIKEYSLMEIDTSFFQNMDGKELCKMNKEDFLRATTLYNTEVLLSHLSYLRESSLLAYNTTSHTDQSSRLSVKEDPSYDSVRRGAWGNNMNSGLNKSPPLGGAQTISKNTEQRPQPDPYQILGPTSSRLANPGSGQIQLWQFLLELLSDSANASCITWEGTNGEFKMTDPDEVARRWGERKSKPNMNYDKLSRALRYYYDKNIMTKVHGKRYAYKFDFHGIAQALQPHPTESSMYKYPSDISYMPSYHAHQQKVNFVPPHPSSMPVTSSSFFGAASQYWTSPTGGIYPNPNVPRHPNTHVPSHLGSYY
# Method in brief: (§1)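 Binding signal is each hexamer's read frequency for a factor divided by its frequency in the tag-only sample. The factors were GST-fused human transcription factors from yeast, captured on glutathione beads, DNA-barcoded and pooled with that sample. Pools were incubated with 200 nmole of a random double-stranded 16-mer DNA library in Tris/NaCl/DTT/glycerol buffer at room temperature for 30 min, then washed, crosslinked with 0.1% formaldehyde, proximity-ligated with BsaI/T4 ligase (1 h, 37 °C), PCR-amplified and sequenced on an Illumina NextSeq500.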
# ELK1 = target: T2, ELK1 (Homo sapiens, UniProt P19419 1-428); details: protein: recombinant; tags: N-terminal GST; dsDNA, one strand shown
# T2 sequence: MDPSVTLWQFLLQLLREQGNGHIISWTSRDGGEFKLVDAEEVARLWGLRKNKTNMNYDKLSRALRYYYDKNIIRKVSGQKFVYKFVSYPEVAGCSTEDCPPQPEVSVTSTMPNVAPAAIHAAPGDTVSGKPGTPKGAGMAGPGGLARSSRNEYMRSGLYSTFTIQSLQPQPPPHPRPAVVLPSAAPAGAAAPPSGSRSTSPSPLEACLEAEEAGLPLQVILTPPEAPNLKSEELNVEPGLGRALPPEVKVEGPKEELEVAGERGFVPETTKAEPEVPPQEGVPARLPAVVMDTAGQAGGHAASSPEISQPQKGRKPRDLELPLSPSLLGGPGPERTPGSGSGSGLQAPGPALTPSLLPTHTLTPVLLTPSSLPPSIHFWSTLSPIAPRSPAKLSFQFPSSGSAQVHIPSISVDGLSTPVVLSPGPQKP
# Method in brief: as §1
# GABPA = target: T3, GABPA (Homo sapiens, UniProt Q06546 1-454); details: protein: recombinant; tags: N-terminal GST; dsDNA, one strand shown
# T3 sequence: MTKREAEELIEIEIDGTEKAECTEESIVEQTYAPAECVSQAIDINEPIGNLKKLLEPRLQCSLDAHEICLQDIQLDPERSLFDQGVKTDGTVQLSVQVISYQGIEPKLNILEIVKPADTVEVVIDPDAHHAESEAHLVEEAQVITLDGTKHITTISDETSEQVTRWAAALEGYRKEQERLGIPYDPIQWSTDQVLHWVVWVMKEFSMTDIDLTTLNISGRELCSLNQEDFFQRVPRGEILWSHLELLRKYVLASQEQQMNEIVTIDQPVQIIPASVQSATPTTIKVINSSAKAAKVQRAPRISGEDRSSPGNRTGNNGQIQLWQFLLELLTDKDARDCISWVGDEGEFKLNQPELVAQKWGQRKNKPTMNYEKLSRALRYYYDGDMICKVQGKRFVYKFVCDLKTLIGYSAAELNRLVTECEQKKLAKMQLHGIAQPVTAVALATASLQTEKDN
# Method in brief: as §1
# ERG = target: T4, ERG (Homo sapiens, UniProt P11308 1-479); details: protein: recombinant; tags: N-terminal GST; dsDNA, one strand shown
# T4 sequence: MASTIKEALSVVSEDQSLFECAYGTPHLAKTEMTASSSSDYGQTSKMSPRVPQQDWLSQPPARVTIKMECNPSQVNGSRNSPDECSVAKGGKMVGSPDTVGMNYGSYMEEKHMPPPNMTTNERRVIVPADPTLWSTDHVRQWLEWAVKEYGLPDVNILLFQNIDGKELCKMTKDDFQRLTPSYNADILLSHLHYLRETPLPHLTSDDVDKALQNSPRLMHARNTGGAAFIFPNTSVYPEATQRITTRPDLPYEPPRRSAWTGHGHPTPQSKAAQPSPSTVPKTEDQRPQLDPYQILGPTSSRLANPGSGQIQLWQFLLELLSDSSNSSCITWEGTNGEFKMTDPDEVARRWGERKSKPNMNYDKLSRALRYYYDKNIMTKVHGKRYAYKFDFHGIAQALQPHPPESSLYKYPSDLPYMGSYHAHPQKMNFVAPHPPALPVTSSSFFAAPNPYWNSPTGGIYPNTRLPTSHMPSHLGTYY
# Method in brief: as §1
# ELF1 = ELF1 (Homo sapiens, UniProt P32519 1-619); details: protein: recombinant; tags: N-terminal GST; dsDNA, one strand shown
# Method in brief: as §1
# EHF = target: T5, EHF (Homo sapiens, UniProt Q9NZC4 1-300); details: protein: recombinant; tags: N-terminal GST; dsDNA, one strand shown
# T5 sequence: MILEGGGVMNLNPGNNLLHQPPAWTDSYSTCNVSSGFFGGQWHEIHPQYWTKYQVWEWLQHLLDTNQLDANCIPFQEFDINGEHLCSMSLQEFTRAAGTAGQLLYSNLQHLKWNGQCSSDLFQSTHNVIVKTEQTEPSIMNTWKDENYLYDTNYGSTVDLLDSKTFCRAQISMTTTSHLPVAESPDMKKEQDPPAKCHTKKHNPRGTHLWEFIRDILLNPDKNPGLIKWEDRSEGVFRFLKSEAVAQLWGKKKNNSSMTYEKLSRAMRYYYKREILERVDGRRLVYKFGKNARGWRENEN
# Method in brief: as §1
# SPI1 = SPI1 (Homo sapiens, UniProt P17947 1-270); details: protein: recombinant; tags: N-terminal GST; dsDNA, one strand shown
# Method in brief: as §1
# SPIB = SPIB (Homo sapiens, UniProt Q01892 1-262); details: protein: recombinant; tags: N-terminal GST; dsDNA, one strand shown
# Method in brief: as §1
# ELK3 = target: T6, ELK3 (Homo sapiens, UniProt P41970 1-407); details: protein: recombinant; tags: N-terminal GST; dsDNA, one strand shown
# T6 sequence: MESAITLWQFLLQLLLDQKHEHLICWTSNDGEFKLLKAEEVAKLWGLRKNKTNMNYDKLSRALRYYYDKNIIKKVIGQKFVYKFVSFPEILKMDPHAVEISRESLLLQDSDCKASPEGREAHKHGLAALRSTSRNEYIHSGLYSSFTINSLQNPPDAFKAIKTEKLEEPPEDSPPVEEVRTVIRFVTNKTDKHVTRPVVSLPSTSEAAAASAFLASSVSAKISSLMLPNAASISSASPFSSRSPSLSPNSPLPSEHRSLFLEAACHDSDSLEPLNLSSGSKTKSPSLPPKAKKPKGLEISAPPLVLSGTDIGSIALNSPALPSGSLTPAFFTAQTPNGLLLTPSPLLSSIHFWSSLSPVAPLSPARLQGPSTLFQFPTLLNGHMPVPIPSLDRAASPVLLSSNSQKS
# Method in brief: as §1
# FEV = target: T7, FEV (Homo sapiens, UniProt Q99581 1-238); details: protein: recombinant; tags: N-terminal GST; dsDNA, one strand shown
# T7 sequence: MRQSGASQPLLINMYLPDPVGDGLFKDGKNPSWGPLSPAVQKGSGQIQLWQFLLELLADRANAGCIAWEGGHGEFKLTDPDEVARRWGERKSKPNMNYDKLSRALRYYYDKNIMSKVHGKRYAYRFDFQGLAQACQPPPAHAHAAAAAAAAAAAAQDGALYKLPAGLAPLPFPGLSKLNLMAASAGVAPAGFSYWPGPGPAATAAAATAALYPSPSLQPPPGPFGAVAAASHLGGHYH
# Method in brief: as §1
# ETV5 = ETV5 (Homo sapiens, UniProt P41161 1-510); details: protein: recombinant; tags: N-terminal GST; dsDNA, one strand shown
# Method in brief: as §1
# HSF1 = HSF1 (Homo sapiens, UniProt Q00613 1-529); details: protein: recombinant; tags: N-terminal GST; chain copies: 3; dsDNA, one strand shown
# Method in brief: as §1
# SPIC = target: T8, SPIC (Homo sapiens, UniProt Q8N5J4 1-248); details: protein: recombinant; tags: N-terminal GST; dsDNA, one strand shown
# T8 sequence: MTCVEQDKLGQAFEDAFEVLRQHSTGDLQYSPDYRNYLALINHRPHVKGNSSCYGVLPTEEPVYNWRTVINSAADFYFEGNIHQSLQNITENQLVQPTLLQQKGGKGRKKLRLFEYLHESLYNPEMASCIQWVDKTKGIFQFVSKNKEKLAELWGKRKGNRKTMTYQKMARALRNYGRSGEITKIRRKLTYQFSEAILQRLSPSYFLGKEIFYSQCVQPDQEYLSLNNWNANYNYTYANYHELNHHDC
# Method in brief: as §1
# ELF4 = ELF4 (Homo sapiens, UniProt Q99607 1-663); details: protein: recombinant; tags: N-terminal GST; dsDNA, one strand shown
# Method in brief: as §1
# ELK4 = target: T9, ELK4 (Homo sapiens, UniProt P28324-2 1-405); details: protein: recombinant; tags: N-terminal GST; dsDNA, one strand shown
# T9 sequence: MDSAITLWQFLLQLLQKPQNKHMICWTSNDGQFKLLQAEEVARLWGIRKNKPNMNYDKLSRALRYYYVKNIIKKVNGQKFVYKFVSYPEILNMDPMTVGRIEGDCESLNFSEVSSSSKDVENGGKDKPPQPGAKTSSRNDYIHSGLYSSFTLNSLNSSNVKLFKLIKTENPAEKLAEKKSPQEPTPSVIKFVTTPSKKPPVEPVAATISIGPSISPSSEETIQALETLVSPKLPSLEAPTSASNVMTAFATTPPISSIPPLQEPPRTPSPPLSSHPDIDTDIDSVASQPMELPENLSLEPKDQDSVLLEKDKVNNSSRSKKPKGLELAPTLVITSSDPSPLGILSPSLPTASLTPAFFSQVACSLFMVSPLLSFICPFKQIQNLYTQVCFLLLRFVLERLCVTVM
# Method in brief: as §1
# ETV2 = target: T10, ETV2 (Homo sapiens, UniProt O00321 1-342); details: protein: recombinant; tags: N-terminal GST; dsDNA, one strand shown
# T10 sequence: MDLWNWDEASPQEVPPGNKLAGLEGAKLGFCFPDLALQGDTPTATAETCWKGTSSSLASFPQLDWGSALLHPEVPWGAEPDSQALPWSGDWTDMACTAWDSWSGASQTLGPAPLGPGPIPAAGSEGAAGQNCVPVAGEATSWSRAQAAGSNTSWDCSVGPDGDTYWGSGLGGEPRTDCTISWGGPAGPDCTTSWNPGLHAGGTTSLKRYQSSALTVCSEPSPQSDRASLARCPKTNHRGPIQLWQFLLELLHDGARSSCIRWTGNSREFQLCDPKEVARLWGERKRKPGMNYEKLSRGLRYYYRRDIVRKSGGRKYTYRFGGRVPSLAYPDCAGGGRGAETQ
# Method in brief: as §1
# ELF3 = target: T11, ELF3 (Homo sapiens, UniProt P78545 1-371); details: protein: recombinant; tags: N-terminal GST; dsDNA, one strand shown
# T11 sequence: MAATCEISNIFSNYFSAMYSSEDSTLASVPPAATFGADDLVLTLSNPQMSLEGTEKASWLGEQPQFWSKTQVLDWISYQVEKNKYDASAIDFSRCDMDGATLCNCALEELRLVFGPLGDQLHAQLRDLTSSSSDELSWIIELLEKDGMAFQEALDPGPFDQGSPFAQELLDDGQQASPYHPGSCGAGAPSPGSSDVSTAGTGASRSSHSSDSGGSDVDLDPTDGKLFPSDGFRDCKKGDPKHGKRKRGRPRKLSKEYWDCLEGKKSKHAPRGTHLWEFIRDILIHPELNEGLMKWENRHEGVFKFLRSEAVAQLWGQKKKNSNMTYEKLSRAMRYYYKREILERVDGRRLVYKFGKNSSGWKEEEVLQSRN
# Method in brief: as §1
# CRX = CRX (Homo sapiens, UniProt O43186 1-299); details: protein: recombinant; tags: N-terminal GST; dsDNA, one strand shown
# Method in brief: as §1
# ETV1 = ETV1 (Homo sapiens, UniProt P50549 1-477); details: protein: recombinant; tags: N-terminal GST; dsDNA, one strand shown
# Method in brief: as §1
# Sequence of ELF4 (Q99607 whole entry): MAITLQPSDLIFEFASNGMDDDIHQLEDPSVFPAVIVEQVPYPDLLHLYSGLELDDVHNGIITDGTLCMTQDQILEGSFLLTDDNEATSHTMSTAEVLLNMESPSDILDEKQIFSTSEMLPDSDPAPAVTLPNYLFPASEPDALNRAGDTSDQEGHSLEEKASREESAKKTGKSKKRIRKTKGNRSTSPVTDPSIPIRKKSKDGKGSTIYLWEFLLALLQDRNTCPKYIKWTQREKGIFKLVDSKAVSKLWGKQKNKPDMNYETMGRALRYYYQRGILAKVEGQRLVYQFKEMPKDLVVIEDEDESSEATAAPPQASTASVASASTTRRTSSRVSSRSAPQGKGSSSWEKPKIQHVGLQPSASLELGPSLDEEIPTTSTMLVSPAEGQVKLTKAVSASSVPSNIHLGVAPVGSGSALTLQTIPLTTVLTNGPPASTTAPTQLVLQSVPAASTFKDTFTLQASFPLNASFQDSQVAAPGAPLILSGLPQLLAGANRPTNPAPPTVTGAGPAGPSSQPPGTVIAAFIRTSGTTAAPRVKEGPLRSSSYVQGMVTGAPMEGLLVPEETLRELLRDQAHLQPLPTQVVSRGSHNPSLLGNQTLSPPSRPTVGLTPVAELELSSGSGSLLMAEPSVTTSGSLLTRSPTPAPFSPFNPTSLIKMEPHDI
# Sequence of ETV5 (P41161 whole entry): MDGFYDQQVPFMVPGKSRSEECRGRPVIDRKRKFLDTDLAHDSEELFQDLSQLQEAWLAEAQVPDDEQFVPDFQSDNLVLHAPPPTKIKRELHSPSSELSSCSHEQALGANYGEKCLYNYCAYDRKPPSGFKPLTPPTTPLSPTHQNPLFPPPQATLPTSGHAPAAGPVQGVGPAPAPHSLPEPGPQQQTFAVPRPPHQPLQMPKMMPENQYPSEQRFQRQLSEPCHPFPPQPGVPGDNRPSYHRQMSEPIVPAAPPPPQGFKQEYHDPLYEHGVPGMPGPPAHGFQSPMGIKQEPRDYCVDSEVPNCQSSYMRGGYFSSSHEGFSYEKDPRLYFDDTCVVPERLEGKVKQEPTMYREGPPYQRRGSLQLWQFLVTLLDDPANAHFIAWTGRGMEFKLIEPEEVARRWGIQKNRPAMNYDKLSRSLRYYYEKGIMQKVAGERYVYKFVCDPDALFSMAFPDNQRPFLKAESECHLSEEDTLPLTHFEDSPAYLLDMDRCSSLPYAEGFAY
# Sequence of SPIB (Q01892 whole entry): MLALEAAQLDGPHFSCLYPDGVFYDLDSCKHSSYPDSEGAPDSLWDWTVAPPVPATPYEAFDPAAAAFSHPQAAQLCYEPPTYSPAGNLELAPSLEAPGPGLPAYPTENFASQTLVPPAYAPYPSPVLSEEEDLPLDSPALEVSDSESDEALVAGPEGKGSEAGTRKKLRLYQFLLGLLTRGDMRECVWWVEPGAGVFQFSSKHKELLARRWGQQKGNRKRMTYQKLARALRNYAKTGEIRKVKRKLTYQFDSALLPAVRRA
# Sequence of CRX (O43186 whole entry): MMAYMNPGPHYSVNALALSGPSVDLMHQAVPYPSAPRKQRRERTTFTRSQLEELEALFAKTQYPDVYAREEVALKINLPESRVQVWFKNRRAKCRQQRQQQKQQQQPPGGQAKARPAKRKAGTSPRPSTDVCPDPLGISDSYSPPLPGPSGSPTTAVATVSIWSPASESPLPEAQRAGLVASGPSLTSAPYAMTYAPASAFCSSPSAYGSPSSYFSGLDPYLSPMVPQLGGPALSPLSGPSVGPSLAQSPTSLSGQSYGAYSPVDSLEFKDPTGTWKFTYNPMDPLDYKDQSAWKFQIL
# Sequence of ETV1 (P50549 whole entry): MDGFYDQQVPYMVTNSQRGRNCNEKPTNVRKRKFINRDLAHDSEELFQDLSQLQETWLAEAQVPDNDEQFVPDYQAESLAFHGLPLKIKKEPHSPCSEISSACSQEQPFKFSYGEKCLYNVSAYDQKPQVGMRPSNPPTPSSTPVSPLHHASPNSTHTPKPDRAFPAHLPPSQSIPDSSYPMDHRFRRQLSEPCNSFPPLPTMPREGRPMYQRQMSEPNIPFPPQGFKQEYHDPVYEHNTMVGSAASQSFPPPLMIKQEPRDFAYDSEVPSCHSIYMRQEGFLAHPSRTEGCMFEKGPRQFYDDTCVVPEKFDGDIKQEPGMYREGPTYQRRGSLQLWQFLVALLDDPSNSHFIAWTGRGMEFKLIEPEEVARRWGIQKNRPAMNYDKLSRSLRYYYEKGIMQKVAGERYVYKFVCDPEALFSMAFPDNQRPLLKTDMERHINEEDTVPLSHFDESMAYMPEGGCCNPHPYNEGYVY
# Sequence of HSF1 (Q00613 whole entry): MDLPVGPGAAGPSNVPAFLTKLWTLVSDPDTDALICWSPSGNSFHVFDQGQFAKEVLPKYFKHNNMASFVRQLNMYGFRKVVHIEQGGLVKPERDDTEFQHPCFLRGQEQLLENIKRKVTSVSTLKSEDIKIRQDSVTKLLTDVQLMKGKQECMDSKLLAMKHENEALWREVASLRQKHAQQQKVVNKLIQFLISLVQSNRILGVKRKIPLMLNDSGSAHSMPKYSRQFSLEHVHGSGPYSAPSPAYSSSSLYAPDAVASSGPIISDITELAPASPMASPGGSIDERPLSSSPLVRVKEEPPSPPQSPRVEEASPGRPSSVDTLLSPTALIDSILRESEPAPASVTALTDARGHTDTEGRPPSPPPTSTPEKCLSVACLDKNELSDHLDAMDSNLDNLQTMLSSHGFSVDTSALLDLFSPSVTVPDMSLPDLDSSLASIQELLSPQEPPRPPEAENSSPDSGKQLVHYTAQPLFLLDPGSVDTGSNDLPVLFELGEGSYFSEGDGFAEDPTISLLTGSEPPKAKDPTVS
# Sequence of ELF1 (P32519 whole entry): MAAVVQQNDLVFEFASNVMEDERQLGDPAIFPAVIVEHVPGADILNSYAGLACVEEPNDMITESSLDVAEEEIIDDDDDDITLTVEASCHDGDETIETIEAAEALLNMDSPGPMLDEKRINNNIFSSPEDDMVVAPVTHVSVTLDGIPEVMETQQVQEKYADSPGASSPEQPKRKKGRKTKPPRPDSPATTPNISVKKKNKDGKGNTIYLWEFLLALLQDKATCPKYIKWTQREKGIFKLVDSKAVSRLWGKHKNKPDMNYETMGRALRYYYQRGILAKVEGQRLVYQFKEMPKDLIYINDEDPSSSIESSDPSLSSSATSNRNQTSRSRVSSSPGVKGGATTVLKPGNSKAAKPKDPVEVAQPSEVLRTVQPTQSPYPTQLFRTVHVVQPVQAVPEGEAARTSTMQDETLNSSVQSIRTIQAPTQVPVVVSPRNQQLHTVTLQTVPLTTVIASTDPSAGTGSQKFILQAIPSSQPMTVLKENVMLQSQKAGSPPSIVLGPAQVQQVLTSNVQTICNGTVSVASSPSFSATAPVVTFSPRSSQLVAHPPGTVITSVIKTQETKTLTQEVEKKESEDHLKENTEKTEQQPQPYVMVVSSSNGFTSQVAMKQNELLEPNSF
sequence,measurement,setting,value
AATTGG,binding signal,FLI1,"1.38 fold enrichment (6-mer frequency, TF over GST control)"
same,binding signal,ELK1,"1.36 fold enrichment (6-mer frequency, TF over GST control)"
same,binding signal,GABPA,"1.31 fold enrichment (6-mer frequency, TF over GST control)"
same,binding signal,ERG,"1.34 fold enrichment (6-mer frequency, TF over GST control)"
same,binding signal,ELF1,"1.33 fold enrichment (6-mer frequency, TF over GST control)"
same,binding signal,EHF,"1.42 fold enrichment (6-mer frequency, TF over GST control)"
same,binding signal,SPI1,"1.4 fold enrichment (6-mer frequency, TF over GST control)"
same,binding signal,SPIB,"1.42 fold enrichment (6-mer frequency, TF over GST control)"
same,binding signal,ELK3,"1.48 fold enrichment (6-mer frequency, TF over GST control)"
same,binding signal,FEV,"1.43 fold enrichment (6-mer frequency, TF over GST control)"
same,binding signal,ETV5,"1.4 fold enrichment (6-mer frequency, TF over GST control)"
same,binding signal,HSF1,"1.2 fold enrichment (6-mer frequency, TF over GST control)"
same,binding signal,SPIC,"1.26 fold enrichment (6-mer frequency, TF over GST control)"
same,binding signal,ELF4,"1.38 fold enrichment (6-mer frequency, TF over GST control)"
same,binding signal,ELK4,"1.16 fold enrichment (6-mer frequency, TF over GST control)"
same,binding signal,ETV2,"1.2 fold enrichment (6-mer frequency, TF over GST control)"
same,binding signal,ELF3,"1.35 fold enrichment (6-mer frequency, TF over GST control)"
same,binding signal,CRX,"1.23 fold enrichment (6-mer frequency, TF over GST control)"
same,binding signal,ETV1,"1.39 fold enrichment (6-mer frequency, TF over GST control)"
